High-throughput results as filed in PubChem BioAssay.
HTT ATP protect – cytoprotection in Huntington HTT-Q103 PC12 cell model | PC12 HTT-Q103 induced, cytoprotection, ATP luminescence, 40 h | Potency, µM (titrated, usually from 56.4 µM), inactives show cytoprotection (ATP increase), hits mostly activators | 230,000 compounds, 0.14% hits; note: potency is the fitted concentration of half-maximal effect; % of control where 0% means no effect; nearly all actives have a fitted effect of over 45% in size
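Quantitative HTS on tebufenozide-induced (100 nM) PC12 cells expressing HTTQ103 exon 1–GFP; compounds tested as a concentration series; survival measured via cellular ATP.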
HttQ103 aggreg – reduces HttQ103-GFP aggregates in PC12 cells. PC12 HttQ103-GFP aggregates, Acumen cytometry, 40 h. 220,000 compounds, 1.1% hits. Potency, µM (titrated, usually from 46.1 µM), inactives show at the top dose activity change, negative = inhibition, most hits filed as inhibitors. AID 1688; note: potency is the fitted concentration of half-maximal effect; % is set by controls: 0 for no effect and ±100 for the full control effect; nearly all actives have a fitted effect of over 60% in size
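Steps: seed 1500 PC12 HTTQ103-GFP cells/well; add tebufenozide, 100 nM final; add compound titration; add ATPLite reagent; quantify GFP aggregates by laser scanning cytometry.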
PKM2 act – activators of human pyruvate kinase M2; P14618; purified PKM2, Kinase-Glo ATP luminescence, activation; response scale: 0% is enzyme alone, no compound; Potency, µM (doses to about 57.5 µM), for inactives: at the highest dose activation, hits mostly activators; 260,000 compounds, 0.34% hits; AID 1631; note: potency is the fitted concentration of half-maximal effect; % is set by controls: 0 for no effect and ±100 for the full control effect; nearly all actives have a fitted effect of over 55% in size
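Purified hPK-M2 (>95%) run at intermediate activity with 0.1 mM ADP and 0.5 mM PEP in 50 mM imidazole pH 7.2, KCl, MgCl2; 1 h room temperature. ATP formed read by Kinase-Glo luminescence; normalized to uninhibited and no-enzyme controls.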
GLA inh pH 4.5 – blocks human alpha-galactosidase A at pH 4.5; P06280; purified enzyme, 4-MU-alpha-Gal fluorescence, pH 4.5; 230,000 tested, under 10 active; AID 1467; activity change, negative = inhibition, % at 105 µM;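 note: 0% = full activity with enzyme and -100% = basal without enzyme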
Target sequence (P06280 whole entry, looked up): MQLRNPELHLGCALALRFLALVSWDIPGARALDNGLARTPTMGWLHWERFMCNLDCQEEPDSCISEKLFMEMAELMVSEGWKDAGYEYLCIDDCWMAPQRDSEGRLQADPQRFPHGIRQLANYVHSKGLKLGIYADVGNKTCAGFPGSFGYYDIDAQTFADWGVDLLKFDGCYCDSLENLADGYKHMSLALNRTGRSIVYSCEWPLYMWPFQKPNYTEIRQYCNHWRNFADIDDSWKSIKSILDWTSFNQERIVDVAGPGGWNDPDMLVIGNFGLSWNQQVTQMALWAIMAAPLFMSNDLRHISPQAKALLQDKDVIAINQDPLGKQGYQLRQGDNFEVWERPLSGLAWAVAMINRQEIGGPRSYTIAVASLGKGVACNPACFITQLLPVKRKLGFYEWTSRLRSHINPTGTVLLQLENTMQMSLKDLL
GLA spleen mod – inhibits or activates alpha-galactosidase in human spleen homogenate | human spleen homogenate, 4MU-alpha-Gal fluorescence, 40 min | 240,000 compounds, 0.008% hits | P06280 | Potency, µM (top dose mostly 80 µM), for the others: at the highest dose activity change, negative = inhibition, actives largely listed as inhibitors;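 note: potency is the fitted concentration of half-maximal effect; 0% = enzyme with vehicle and -100% = no enzyme basal signal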
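Human spleen homogenate (1 ug) was the enzyme source, with 4-methylumbelliferyl-alpha-D-galactopyranoside (1 mM final) in pH 5.0 citrate buffer with 0.01% Tween-20. Compounds were titrated; after 40 min at 37C, NaOH/glycine stop, 4-MU fluorescence read; AC50 from Hill fits.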
The depositor's hits bear a star; ? = inconclusive; · = no result shown; [ ] = another dose, or the depositor's remark. A selection: hits, their analogues and other compounds. The true share with any hit is near 1.2%. Calls come from the whole dose curve; as a rule, active = well fitted curve in the direction sought with a large enough effect; inconclusive = small, poorly fitted or top-dose-only effect, or another doubt; inactive = no such curve, though single readings can be large; an effect the other way counts as inactive or inconclusive.

SMILES | HTT ATP protect | HttQ103 aggreg | PKM2 act | GLA inh pH 4.5 | GLA spleen mod
CC1(C)Cc2c(c(=S)nc(-c3ccccc3)n2CCCN2CCOCC2)CO1 | -12%[0.074 µM] | -14% | 1% | 6 | -3%
CS(=O)(=O)N1CCC2(CCN(c3ccccc3)CC2)CC1 | 3% | · | · | · | 2%
COc1ccccc1CNc1cc(-c2c(C)noc2C)ncn1 | -10% | · | · | · | 3%
CCCCCCC1/C(=N/O)CCC1C(=O)OC (configuration not stated) | 10% | 4µM* | 0% | -13 | 2%
Cc1c(C(=O)N2CCN(Cc3ccccc3)CC2)sc2ncnc(N3CCOCC3)c12 | 6%[10 µM] | -5% | -8% | 2 | 7%
COc1ccc([C@]23Cc4cc(C#N)ccc4C(O2)c2c(cc(C)n(-c4ccccc4)c2=O)O3)cc1 | · | · | 6%[11.5 µM] | · | ·
O=S(=O)(Nc1ccc2ccccc2n1)c1ccc2c(c1)CCO2 | 10%[10 µM] | 11%[9.22 µM] | 11µM* | 1 | -1%
Cc1ccc(NC2=CC(=O)C(=O)c3ccccc32)cc1 | -74%[10 µM] | 10µM* | -6% | -7 | -11%
CC1CCCc2sc3ncn(N)c(=N)c3c21 (configuration not stated) | -14% | 1.4µM* | 8% | · | 10%
N=C1/C(=C/c2cccn2Cc2ccc(F)cc2)C(=O)N=C2SC=CN12 | -15% | 0.014µM* | -2% | -9 | 16%
N=c1c2c(n(Cc3cccc(Cl)c3)c3c1CCC3)CCCC2 | -43%[10 µM] | 10µM* | 2% | 1 | -11%
COC(=O)C1=C(C(=O)OC)[C@@H]2N(C)c3ccc(OC)cc3[C@@]23C[C@@H](C(=O)OC)N(S(=O)(=O)c2ccc(C#N)cc2)C3=N1 | -15%[10 µM] | · | 1%[11.5 µM] | 8 | 15%[17.5 µM]
COC(=O)C1=C(C)N(Cc2ccccc2)[C@]23O[C@](C(=O)OC)(C(=O)N2C1c1ccccc1)C1C(=O)N(C)C(=O)C13 (some centres not stated) | -7%[10 µM] | · | · | · | 1%[17.5 µM]
N#Cc1ccc(NCCc2ccccn2)c([N+](=O)[O-])c1 | -15%[10 µM] | 7%[9.22 µM] | 14µM* | -9 | 11%
O=C(Nc1ccc(F)cc1)Nc1cc(OCC(F)(F)F)cc(OCC(F)(F)F)c1 | -67%[10 µM] | 3.5µM* | 11% | 0 | 1%
C[C@@H](C(=O)Nc1nc(-c2ccccn2)cs1)N1C(=O)C2CCCCC2C1=O (some centres not stated) | 3% | ? | -13% | 8 | -2%
Cc1ccc(-c2cc(C(=O)N3CCN(c4ncccn4)CC3)c3cc(Br)ccc3n2)o1 | -10%[10 µM] | ? | 8.9µM* | 7 | 2%
CC(C)C(C)C | -4% | · | · | · | -5%
CCOC(=O)c1c(NC(=O)CCc2ccc(CC)o2)sc(C)c1C | -19% | -7% | ? | 5 | -1%
CO[C@@H]1COC(=O)[C@H]2CCCN2C(=O)[C@@H](C)COC(=O)C/C=C\[C@H]1C | 2%[10 µM] | · | · | · | 2%[17.5 µM]
O=C(CNC(=O)c1ccc(Br)cc1)NCCc1nc2ccccc2[nH]1 | 0% | 8% | -16% | -11 | 0%
CN(C)c1ccnc2sc(C(N)=O)c(N)c12 | 26% | 1.6µM* | 3% | -10 | -4%
Cc1sc2ncnc(NCCN3CCOCC3)c2c1C | -4% | 11µM* | -4% | 3 | -2%
Cc1ccc(CSc2nc3ccsc3c(=O)n2Cc2ccccn2)cc1 | 9%[10 µM] | -2% | 3% | 3 | -2%
CS(=O)(=O)N1CCN(C(=O)COc2ccc3ccccc3c2)CC1 | 12%[10 µM] | 19%[9.22 µM] | -1% | -1 | 2%
SMILES | HTT ATP protect | HttQ103 aggreg | PKM2 act | GLA inh pH 4.5 | GLA spleen mod
Cc1ccc(S(=O)(=O)Nc2cccnc2)cc1 | -2% | 8% | 1% | -2 | -5%
COCCn1c(=O)c(C)nc2cnc(Oc3cccc(Cl)c3)nc21 | -25% | · | · | · | 6%
CC(/C=N\N1CCN(c2ccc(Cl)cc2)CC1)=C\c1ccccc1 | 3.2µM* | 14% | -6% | 7 | -12%
CCOC(=O)c1ccc(NC(=O)C2COc3ccccc3O2)cc1 (configuration not stated) | · | · | -1% | · | ·
CC(=O)OC[C@@H]1O[C@@H](O/N=C2/C[C@@H](O)[C@@H](O)[C@@H]3[C@@H]4C(=O)N(Cc5ccc6c(c5)OCO6)C(=O)[C@H]4CC[C@@H]23)[C@H](OC(C)=O)[C@H](OC(C)=O)[C@@H]1OC(C)=O | 3%[10 µM] | · | · | · | 0%[17.5 µM]
Cc1ccc(S(=O)(=O)CC2CSc3nc4ccccc4n32)cc1 (configuration not stated) | 4µM* | 7.1µM* | -2% | 2 | -6%
O=C(Nc1n[nH]c(C2CCCCC2)n1)C1CCCCC1 | -1% | 4.5µM* | 0% | -2 | 2%
CCN(CC)Cc1c(O)ccc2c(=O)c(-c3ccc4c(c3)OCCO4)coc12 | 12%[10 µM] | 11µM* | -14% | -8 | 8%
CC(C)C(=O)Nc1cccc(C(=O)N2CCCCC2C)c1 (configuration not stated) | -5% | 10µM* | 1% | 5 | 5%
CC(=O)c1ccccc1OCCn1nnc(-c2ccc(C)cc2)n1 | 2%[10 µM] | 20µM* | -8% | -15 | 1%
C=C(C)[C@@H]1CC[C@]2(C(=O)O)CC[C@]3(C)[C@H](CCC4[C@@]5(C)CC[C@H](O)C(C)(C)[C@@H]5CC[C@]43C)[C@@H]12 (some centres not stated) | -24% | · | · | · | 5%
COc1ccc(CCNC(=O)c2c(C)nc3ccccn23)cc1 | -1% | -8% | -1% | -6 | -2%
CCCNC(=O)c1nnsc1S(=O)c1ccc(Cl)cc1 (configuration not stated) | -150% | 11µM* | · | 1 | 5%
FC(F)(F)c1cc(NC(=S)Nc2ccc3ccccc3c2)cc(C(F)(F)F)c1 | ? | · | · | -3 | -2%
CCOc1ccc(NC(=O)Nc2ccc3nsnc3c2)cc1 | -20% | -21% | -1% | -1 | -22%
Cc1ccc(C)c(NC(=O)c2ccccc2NS(=O)(=O)c2cc([N+](=O)[O-])ccc2C)c1 | -52%[10 µM] | 2.8µM* | 2% | -6 | -16%
Cc1cccc(NC(=O)c2ccccc2NC(=O)C2CCCCC2)c1C | -14% | ? | 28µM* | -1 | -4%
Cc1ccc(/C=C2/NC(=O)N(Cc3ccc(Br)cc3)C2=O)o1 | 8%[10 µM] | 21% | 1.6µM* | 6 | 1%
CCC(C)(C)c1ccc(OCCCC[n+]2cccc(C)c2C)c(C(C)(C)CC)c1 | -51%[10 µM] | -31%[9.22 µM] | 0% | -8 | 3%
Cc1cc(C(=O)OCC(=O)Nc2ccccc2F)c(C)o1 | 9% | 0% | 0% | 5 | 5%
CCCCOc1ccccc1NC(=O)c1ccco1 | 12% | 23% | 5% | -15 | -20%
CC(=O)N(C1=C(N2CCOCC2)C(=O)c2ccccc2C1=O)c1ccc(C(=O)O)cc1 | 0%[10 µM] | 9%[9.22 µM] | -1% | -17 | -2%
COc1ccccc1N1CCN(C(=O)CN(c2ccccc2OC)S(=O)(=O)c2ccccc2)CC1 | -8% | 5µM* | -6% | -8 | -1%
COC(CNC(=O)c1ccc(N2CCc3ccccc32)c([N+](=O)[O-])c1)OC | 15%[10 µM] | 11µM* | -2% | -4 | -4%
O=S(=O)(Nc1nc2ccccc2nc1N1CCc2ccccc2C1)c1ccc(Br)cc1 | -38%[10 µM] | 7.1µM* | -49% | 8 | 3%
C=CCn1c(SCc2nc3ccccc3c(=O)[nH]2)nc2scc(C3CC3)c2c1=O | -76%[10 µM] | -11%[9.22 µM] | 3.5µM* | 0 | 4%
